Unmarked numbers belong to inactive results. Inconclusive results are not listed. Where a call stands in place of a potency, no number is given. Activity calls are given as the source filed them. Unless noted, calls come from the whole dose curve.
Key:
[1] = Nuclear factor erythroid 2-related factor 2/antioxidant responsive element (Nrf2/ARE) small molecule agonists: qHTS cell viability counter screen in human keratinocytes (AID 1919968; active = well fitted curve in the direction sought with a large enough effect in the repeat runs; an effect the other way counts as inactive or inconclusive; note: nearly all actives have a fitted effect of over 55% in size; note: potency is the fitted concentration of half-maximal effect)
How it was run: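 KeratinoSens HaCaT cells, 1,500/well, preincubated 5 h, then exposed to compounds in DMSO for 23 h at 37 C/5% CO2. Viability read as CellTiter-Fluor fluorescence after 1 h, in the same wells as the ARE-luciferase read.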

[2] = biological target: Gonadotropin-releasing hormone receptor (Homo sapiens) (UniProt P30968); assay: Human gonadotropin-releasing hormone receptor (GnRHR) small molecule agonists, calcium flux assay in GnRHR-HEK293 cells (AID 1920063); note: nearly all actives have a fitted effect of over 35% in size
How it was run: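 HEK293 cells stably expressing human GnRHR were dye-loaded for 1 h at 37 C. Compound was added in agonist mode and fluorescence (Ex/Em 480/540) recorded kinetically for 3 min. Fifteen concentrations, triplicates.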

[3] = biological target: KiSS-1 receptor (Homo sapiens) (UniProt Q969F8); assay: Human kisspeptin (KISS1R) small molecule agonists, calcium flux assay in KISS1R-HEK293 cells (AID 1920064; active = well fitted curve in the direction sought with a large enough effect in the repeat runs; an effect the other way counts as inactive or inconclusive)
How it was run: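 HEK293 cells stably expressing human KISS1R were loaded with calcium dye for 1 h at 37 C, then given compound; fluorescence (Ex/Em 480/540) was read kinetically for 3 min. Fifteen concentrations, triplicate.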

[4] = G protein-coupled receptor (GPCR) small molecule agonists, calcium flux assay: HEK293 wild type cell line counter screen (AID 1920065)
How it was run: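 Wild-type HEK293 cells plated 18 h, loaded with calcium dye 1 h at 37 C, then compounds added in agonist mode (ATP as positive control). Kinetic fluorescence Ex/Em 480/540 recorded 3 min at 1 sec intervals; 15 concentrations, triplicate.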

[5] = p53 small molecule agonists, cell-based qHTS assay with human liver microsomes: qHTS cell viability counter screen (AID 1963579); note: nearly all actives have a fitted effect of over 45% in size; note: potency is the fitted concentration of half-maximal effect
How it was run: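 Viability of p53RE-bla cells is measured as CellTiter-Glo luminescence following a 16 h, 37 C incubation with compound, liver microsomes from human donors and NADPH.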

[6] = p53 small molecule agonists, cell-based qHTS assay with rat liver microsomes: qHTS cell viability counter screen (AID 1963580); note: nearly all actives have a fitted effect of over 45% in size; note: potency is the fitted concentration of half-maximal effect
How it was run: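 p53RE-bla HCT-116 cells were exposed 16 h at 37 C to compounds with rat liver microsomes (0.5 mg/mL) and NADPH (0.5 mg/mL). Viability was measured in the same wells as ATP content by CellTiter-Glo luminescence.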

[7] = p53 small molecule agonists, cell-based qHTS assay: qHTS cell viability counter screen (AID 1963581); note: nearly all actives have a fitted effect of over 45% in size; note: potency is the fitted concentration of half-maximal effect
How it was run: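 p53RE-bla HCT-116 cells, compounds added 5 h after plating and incubated 16 h at 37 C. Cytotoxicity measured in the same wells as intracellular ATP by CellTiter-Glo luminescence after 30 min at room temperature.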

[8] = biological target: 5-hydroxytryptamine receptor 2A (Homo sapiens) (UniProt P28223); assay: 5-hydroxytryptamine receptor 2A (HTR2A) small molecule antagonists, cell-based qHTS assay (AID 1963586); note: nearly all actives have a fitted effect of over 45% in size
How it was run: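 Antagonist-mode intracellular calcium assay: DOI (4 nM) added after 5 min compound pre-incubation at room temperature to dye-loaded HTR2A-CHO cells. Fluorescence followed for 3 min, sampled every second.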

[9] = biological target: 5-hydroxytryptamine receptor 2A (Homo sapiens) (UniProt P28223); assay: 5-hydroxytryptamine receptor 2A (HTR2A) small molecule agonists, cell-based qHTS assay (AID 1963587); note: nearly all actives have a fitted effect of over 30% in size
How it was run: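 CHO cells stably expressing human HTR2A, plated 18 h, loaded with calcium dye 1 h at 37 C. Agonist mode: compounds added and intracellular calcium fluorescence recorded kinetically for 2 min at 1 sec intervals.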

[10] = biological target: Muscarinic acetylcholine receptor M1 (Homo sapiens) (UniProt P11229); assay: Cholinergic receptor muscarinic 1 (CHRM1) small molecule antagonists, cell-based qHTS assay (AID 1963588); note: nearly all actives have a fitted effect of over 40% in size
How it was run: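 CHRM1-CHO calcium-flux assay, antagonist mode. Cells were seeded 18 h, dye-loaded 1 h at 37 C and given compound for 5 min at RT, then acetylcholine was added at 50nM. FDSS fluorescence was read 3 min; 15 concentrations, three runs.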

[11] = biological target: Muscarinic acetylcholine receptor M1 (Homo sapiens) (UniProt P11229); assay: Cholinergic receptor muscarinic 1 (CHRM1) small molecule agonists, cell-based qHTS assay (AID 1963589); note: nearly all actives have a fitted effect of over 35% in size
How it was run: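 CHO cells stably expressing human CHRM1 were loaded with calcium dye for 1 h at 37 C, then compound was added in agonist mode. Intracellular calcium fluorescence was followed kinetically at 1 s intervals. Fifteen concentrations were tested in three independent runs.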

[12] = cAMP Responsive Elements (CRE) small molecule antagonists, cell-based qHTS assay (AID 1963591; active = well fitted inhibition curve with a large enough effect in the signal ratio in the repeat runs, not every such curve was filed as active; the % refers to the signal ratio)
How it was run: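 CRE-bla HEK293T cells plated 18 h, then given compound plus NKH477 at 0.25 uM final for 3 h at 37C. Beta-lactamase reporter read with LiveBLAzer B/G FRET substrate after 2 h at room temperature.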

[13] = cAMP Responsive Elements (CRE) small molecule agonists, cell-based qHTS assay (AID 1963590)
How it was run: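 CRE-bla HEK 293T cells, 2,000/well in DMEM with 10% dialyzed FBS and 25 mM HEPES, pre-incubated 18 h at 37 C, then exposed to compound 3 h at 37 C. Beta-lactamase reporter read with LiveBLAzer B/G FRET substrate after 2 h at room temperature.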

[14] = biological target: Beta-2 adrenergic receptor (Homo sapiens) (UniProt P07550); assay: Adrenergic beta2 receptor (ADRB2) small molecule antagonists, cell-based qHTS assay (AID 1963592); note: series mostly up to about 92 µM; nearly all actives have a fitted effect of over 50% in size
How it was run: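 Cells (CHO, stable ADRB2 overexpression) incubated 18-20hr at 37C; compounds added from DMSO; agonist mix (1nM isoproterenol, 100uM IBMX, 25uM Ro-20-1724) added; 0.5hr RT; d2-cAMP and anti-cAMP-cryptate added; 1hr RT; 665/615 nm read.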

[15] = biological target: D(2) dopamine receptor (Homo sapiens) (UniProt P14416); assay: Dopamine D2 receptor (DRD2) small molecule agonists, cell-based qHTS assay (AID 1963594); note: nearly all actives have a fitted effect of over 35% in size
How it was run: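 HEK293 cells stably expressing human DRD2, pre-treated with PDE inhibitor Ro20-1724 (0.1 mM final) and compound 10 min at room temperature, then stimulated with NKH477 (200nM […]) for 30 min. cAMP read by HTRF (665/620 nm).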

[16] = biological target: D(2) dopamine receptor (Homo sapiens) (UniProt P14416); assay: Dopamine D2 receptor (DRD2) small molecule antagonists, cell-based qHTS assay (AID 1963595; active = well fitted inhibition curve with a large enough effect in the signal ratio in the repeat runs, with a control signal flat; the % refers to the signal ratio)
How it was run: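 Antagonist mode in DRD2-HEK293 cells: after compound addition with 0.1 mM Ro20-1724, cells received quinpirole (12 nM) and NKH477 (200 nM) for 30 min at room temperature; HTRF cAMP read after 1 h detection.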

[17] = biological target: Beta-2 adrenergic receptor (Homo sapiens) (UniProt P07550); assay: Adrenergic beta2 receptor (ADRB2) small molecule agonists, cell-based qHTS assay (AID 1963593);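 note: CHO cells stably overexpressing human ADRB2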
How it was run: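 CHO cells stably over-expressing ADRB2 were plated overnight at 37C, then dosed with compounds plus a stimulation mix containing 100uM IBMX and 25uM Ro-20-1724 for 0.5hr at room temperature. cAMP was measured by HTRF competition, 1hr.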

Sequence of D(2) dopamine receptor (Homo sapiens) (P14416 whole entry, looked up): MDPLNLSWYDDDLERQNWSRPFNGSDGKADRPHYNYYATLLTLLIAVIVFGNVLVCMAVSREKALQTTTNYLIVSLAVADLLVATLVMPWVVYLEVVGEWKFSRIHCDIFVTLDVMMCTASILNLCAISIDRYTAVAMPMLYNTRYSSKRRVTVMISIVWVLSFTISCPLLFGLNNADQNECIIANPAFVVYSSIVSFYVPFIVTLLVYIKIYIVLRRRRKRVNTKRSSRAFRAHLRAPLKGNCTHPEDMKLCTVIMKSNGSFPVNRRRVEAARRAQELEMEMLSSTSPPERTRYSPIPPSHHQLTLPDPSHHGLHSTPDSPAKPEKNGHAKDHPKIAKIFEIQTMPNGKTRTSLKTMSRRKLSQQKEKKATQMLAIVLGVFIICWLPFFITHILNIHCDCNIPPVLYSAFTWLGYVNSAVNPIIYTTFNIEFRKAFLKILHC
Sequence of KiSS-1 receptor (Homo sapiens) (Q969F8 whole entry, looked up): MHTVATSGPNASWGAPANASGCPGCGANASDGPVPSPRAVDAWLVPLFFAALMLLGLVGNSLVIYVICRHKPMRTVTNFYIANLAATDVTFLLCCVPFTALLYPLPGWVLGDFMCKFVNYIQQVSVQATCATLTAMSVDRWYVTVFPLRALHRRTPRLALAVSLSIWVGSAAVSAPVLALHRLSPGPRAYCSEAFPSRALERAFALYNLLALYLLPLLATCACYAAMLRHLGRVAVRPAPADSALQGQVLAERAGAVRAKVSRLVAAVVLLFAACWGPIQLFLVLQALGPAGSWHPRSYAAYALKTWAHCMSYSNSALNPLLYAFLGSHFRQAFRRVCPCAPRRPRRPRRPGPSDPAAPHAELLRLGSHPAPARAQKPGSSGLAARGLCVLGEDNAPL
Sequence of Beta-2 adrenergic receptor (Homo sapiens) (P07550 whole entry, looked up): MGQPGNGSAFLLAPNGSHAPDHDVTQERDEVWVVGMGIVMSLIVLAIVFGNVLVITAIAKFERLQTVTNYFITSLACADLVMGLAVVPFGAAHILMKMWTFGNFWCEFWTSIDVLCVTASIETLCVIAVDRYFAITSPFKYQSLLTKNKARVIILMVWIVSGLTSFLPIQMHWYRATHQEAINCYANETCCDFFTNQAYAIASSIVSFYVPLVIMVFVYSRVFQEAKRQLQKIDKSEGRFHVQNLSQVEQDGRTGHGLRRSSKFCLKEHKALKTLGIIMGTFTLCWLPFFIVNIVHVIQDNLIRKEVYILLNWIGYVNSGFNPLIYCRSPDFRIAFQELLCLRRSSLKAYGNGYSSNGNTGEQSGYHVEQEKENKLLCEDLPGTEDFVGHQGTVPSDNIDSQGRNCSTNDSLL
Sequence of Gonadotropin-releasing hormone receptor (Homo sapiens) (P30968 whole entry, looked up): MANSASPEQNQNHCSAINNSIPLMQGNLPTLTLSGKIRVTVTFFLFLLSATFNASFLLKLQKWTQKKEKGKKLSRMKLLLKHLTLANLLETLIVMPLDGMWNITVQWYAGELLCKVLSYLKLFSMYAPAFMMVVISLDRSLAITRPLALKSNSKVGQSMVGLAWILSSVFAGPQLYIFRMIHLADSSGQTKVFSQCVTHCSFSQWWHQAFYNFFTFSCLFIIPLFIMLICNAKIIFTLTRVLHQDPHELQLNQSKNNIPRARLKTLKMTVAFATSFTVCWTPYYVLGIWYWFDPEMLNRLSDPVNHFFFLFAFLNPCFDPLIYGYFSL
Sequence of 5-hydroxytryptamine receptor 2A (Homo sapiens) (P28223 whole entry, looked up): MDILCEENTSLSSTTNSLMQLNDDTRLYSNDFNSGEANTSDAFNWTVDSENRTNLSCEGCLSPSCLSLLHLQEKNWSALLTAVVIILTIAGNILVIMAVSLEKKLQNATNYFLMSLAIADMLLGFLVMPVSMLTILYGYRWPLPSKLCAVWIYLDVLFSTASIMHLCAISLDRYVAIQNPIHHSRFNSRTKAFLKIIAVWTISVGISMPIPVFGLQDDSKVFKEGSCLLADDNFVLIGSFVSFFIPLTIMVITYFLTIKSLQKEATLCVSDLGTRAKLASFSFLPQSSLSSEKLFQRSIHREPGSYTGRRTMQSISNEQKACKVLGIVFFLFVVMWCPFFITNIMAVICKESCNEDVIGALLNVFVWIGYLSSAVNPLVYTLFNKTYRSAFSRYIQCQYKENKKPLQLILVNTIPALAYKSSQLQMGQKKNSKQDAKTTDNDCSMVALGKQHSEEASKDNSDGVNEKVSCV
Sequence of Muscarinic acetylcholine receptor M1 (Homo sapiens) (P11229 whole entry, looked up): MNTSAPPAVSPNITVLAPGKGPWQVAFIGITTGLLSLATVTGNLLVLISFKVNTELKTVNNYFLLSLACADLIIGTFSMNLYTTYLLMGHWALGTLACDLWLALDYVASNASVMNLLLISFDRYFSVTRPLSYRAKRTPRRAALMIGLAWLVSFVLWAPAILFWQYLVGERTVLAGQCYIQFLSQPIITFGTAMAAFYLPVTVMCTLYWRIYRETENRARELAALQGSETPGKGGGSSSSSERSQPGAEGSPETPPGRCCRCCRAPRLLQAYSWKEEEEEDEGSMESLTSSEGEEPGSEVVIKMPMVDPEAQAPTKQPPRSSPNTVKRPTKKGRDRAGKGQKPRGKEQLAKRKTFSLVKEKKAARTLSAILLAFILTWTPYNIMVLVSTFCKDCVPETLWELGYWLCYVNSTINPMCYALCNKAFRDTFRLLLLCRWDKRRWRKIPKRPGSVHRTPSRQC

Structure (SMILES): CCN(Cc1cccc(S(=O)(=O)O)c1)c1ccc(C(=C2C=CC(=[N+](CC)Cc3cccc(S(=O)(=O)O)c3)C=C2)c2ccc(O)cc2S(=O)(=O)[O-])cc1
- Potency [1]: 33.1 µM (active)
- Potency [2]: inactive
- Potency [3]: inactive
- Potency [4]: inactive
- Potency [5]: 24.8 µM (active)
- Potency [6]: 24.8 µM (active)
- Potency [7]: 11.1 µM (active)
- Potency [8]: inactive
- Potency [9]: inactive
- Potency [10]: inactive
- Potency [11]: inactive
- Potency [12]: inactive

Structure (SMILES): Cn1cc(C(=O)[C@@H]2CCc3nc[nH]c3C2)c2ccccc21
- Potency [1]: inactive
- Potency [2]: inactive
- Potency [3]: inactive
- Potency [4]: inactive
- Potency [5]: inactive
- Potency [6]: inactive
- Potency [7]: inactive
- Potency [8]: inactive
- Potency [9]: inactive
- Potency [10]: inactive
- Potency [11]: inactive
- Potency [13]: inactive
- Potency [12]: inactive
- Potency [14]: inactive
- Potency [15]: inactive
- Potency [16]: inactive

Structure (SMILES): Cc1ccccc1S
- Potency [1]: inactive
- Potency [2]: inactive
- Potency [3]: inactive
- Potency [4]: inactive
- Potency [5]: inactive
- Potency [6]: inactive
- Potency [7]: inactive
- Potency [8]: inactive
- Potency [9]: inactive
- Potency [10]: inactive
- Potency [11]: inactive
- Potency [13]: inactive
- Potency [12]: inactive
- Potency [14]: inactive
- Potency [15]: inactive
- Potency [16]: inactive

Structure (SMILES): CCCCCCCCCCl
- Potency [1]: inactive
- Potency [2]: inactive
- Potency [3]: inactive
- Potency [4]: inactive
- Potency [5]: inactive
- Potency [6]: inactive
- Potency [7]: inactive
- Potency [8]: inactive
- Potency [9]: inactive
- Potency [10]: inactive
- Potency [11]: inactive
- Potency [13]: inactive
- Potency [12]: inactive
- Potency [14]: inactive
- Potency [15]: inactive
- Potency [16]: inactive

Structure (SMILES): CCC(Cl)CC(Cl)C(Cl)C(Cl)C(Cl)C(C)Cl (centres undefined)
- activity change, negative = cytotoxicity [1]: 2.55% [at 19 µM]
- activity change [2]: -1.19% [at 11.8 µM, active compounds read high]
- activation [3]: -1.96% [at 15.8 µM]
- activation [4]: 0.622% [at 11.8 µM]
- activity change, negative = cytotoxicity [5]: -1.84% [at 13.5 µM]
- activity change, negative = cytotoxicity [6]: -14% [at 13.5 µM]
- activity change, negative = cytotoxicity [7]: -23.5% [at 13.5 µM]
- activity, negative = inhibition [8]: -18.7% [at 12.7 µM]
- activation [9]: -1.32% [at 15.9 µM]
- activity, negative = inhibition [10]: -3.76% [at 12.6 µM]
- activation [11]: -0.121% [at 15.8 µM]
- activity change, negative = inhibition [12]: 6.46% [at 18.9 µM]
- activity change, negative = inhibition [14]: -8.4% [at 19 µM]
- activation [15]: -1.17% [at 19 µM]

Structure (SMILES): Cn1c(=O)c2c(ncn2CCO)n(C)c1=O
- Potency [1]: inactive
- Potency [2]: inactive
- Potency [3]: inactive
- Potency [4]: inactive
- Potency [5]: inactive
- Potency [6]: inactive
- Potency [7]: inactive
- Potency [8]: inactive
- Potency [9]: inactive
- Potency [10]: inactive
- Potency [11]: inactive
- Potency [13]: inactive
- Potency [12]: inactive
- Potency [14]: inactive
- Potency [15]: inactive
- Potency [16]: inactive

Structure (SMILES): N[C@@H](CCC(=O)N[C@@H](CS)C(=O)NCC(=O)O)C(=O)O
- activity change, negative = cytotoxicity [1]: 3.9% [at 19 µM]
- activity change [2]: 2.39% [at 11.8 µM, active compounds read high]
- activation [3]: 0.132% [at 15.8 µM]
- activation [4]: -1.3% [at 11.8 µM]
- activity change, negative = cytotoxicity [5]: -1.1% [at 13.5 µM]
- activity change, negative = cytotoxicity [6]: 0.778% [at 13.5 µM]
- activity change, negative = cytotoxicity [7]: 13.7% [at 13.5 µM]
- activity, negative = inhibition [8]: -1.78% [at 12.7 µM]
- activation [9]: 2.78% [at 15.9 µM]
- activity, negative = inhibition [10]: 11.9% [at 12.6 µM]
- activation [11]: -0.288% [at 15.8 µM]
- activity change, negative = inhibition [12]: -10.5% [at 18.9 µM]
- activity change, negative = inhibition [14]: -5.33% [at 19 µM]
- activation [17]: 20.3% [at 19 µM]
- activation [15]: -7.59% [at 19 µM]

Structure (SMILES): CSc1ccc(Oc2ccc(S(N)(=O)=O)cc2CN(C)C)cc1C
- Potency [1]: inactive
- Potency [2]: inactive
- Potency [3]: inactive
- Potency [4]: inactive
- Potency [5]: inactive
- Potency [6]: inactive
- Potency [7]: inactive
- Potency [8]: inactive
- Potency [9]: inactive
- Potency [10]: inactive
- Potency [11]: inactive
- Potency [13]: inactive
- Potency [12]: inactive
- Potency [15]: inactive
